# Measured values published in ChEMBL document CHEMBL1961873, “Compounds: GSK PKIS; Assays: Nanosyn kinase panel” (2012).
# Target: T1, Ephrin type-A receptor 3 (Homo sapiens) (UniProt P29320)
# T1 sequence (whole entry): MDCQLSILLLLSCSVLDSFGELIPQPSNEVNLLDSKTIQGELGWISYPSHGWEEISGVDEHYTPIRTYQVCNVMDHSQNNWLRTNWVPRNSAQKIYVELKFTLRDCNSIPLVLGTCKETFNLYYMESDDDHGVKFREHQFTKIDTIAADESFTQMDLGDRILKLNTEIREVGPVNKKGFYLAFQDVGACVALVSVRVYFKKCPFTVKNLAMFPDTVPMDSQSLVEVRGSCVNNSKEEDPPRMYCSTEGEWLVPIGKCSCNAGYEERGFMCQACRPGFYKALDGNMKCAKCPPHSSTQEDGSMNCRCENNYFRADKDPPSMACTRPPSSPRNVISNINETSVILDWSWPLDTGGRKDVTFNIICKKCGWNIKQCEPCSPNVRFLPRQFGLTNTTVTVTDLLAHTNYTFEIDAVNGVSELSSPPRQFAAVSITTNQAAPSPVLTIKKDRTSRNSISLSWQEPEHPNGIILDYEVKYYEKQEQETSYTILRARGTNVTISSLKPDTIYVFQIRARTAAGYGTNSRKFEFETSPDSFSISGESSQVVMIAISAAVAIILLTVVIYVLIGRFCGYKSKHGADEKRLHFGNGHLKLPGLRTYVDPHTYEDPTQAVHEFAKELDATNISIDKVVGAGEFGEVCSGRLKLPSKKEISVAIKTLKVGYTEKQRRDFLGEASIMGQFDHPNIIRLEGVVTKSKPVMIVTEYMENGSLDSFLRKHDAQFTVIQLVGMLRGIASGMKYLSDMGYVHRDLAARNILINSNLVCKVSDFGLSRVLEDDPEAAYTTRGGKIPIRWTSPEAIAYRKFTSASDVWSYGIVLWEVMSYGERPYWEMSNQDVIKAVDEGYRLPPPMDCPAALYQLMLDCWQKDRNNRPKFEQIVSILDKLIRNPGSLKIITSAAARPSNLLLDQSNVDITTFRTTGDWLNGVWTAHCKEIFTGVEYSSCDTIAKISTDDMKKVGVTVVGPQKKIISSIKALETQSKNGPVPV
# Conditions: at 1 µM
# 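Also: mean inhibition value reported from the GSK PKIS kinase profiling screen.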
row,Structure (SMILES),inhibition [%]
1,C[C@@H](Oc1cc(-n2cnc3ccc(OCC4CCN(C)CC4)cc32)sc1C(N)=O)c1ccccc1C(F)(F)F,-0.01
2,Cc1cc(O)cc(C)c1/C=C/c1cncc(C(=O)N(C)C)c1,8.52
3,c1ccc(Nc2ncc(-c3ccccc3)o2)cc1,4.8
4,COc1ccc(-c2nn3ncccc3c2-c2ccnc(Nc3cccc(C(F)(F)F)c3)n2)cc1,5.21
5,Cc1ccc(NC(=O)CC2CC2)cc1-c1ccc(C(=O)NCC2CC2)cc1,4.59
6,COC(=O)c1ccc2c(c1)C(=Cc1cc(Br)c(O)c(Br)c1)C(=O)N2,4.62
7,Cc1ccc2c(-c3ccnc(Nc4ccc5c(c4)OCCO5)n3)c(-c3ccc(C(F)(F)F)cc3)nn2n1,0
8,COc1cc(/C=N/Nc2ncnc3c2cnn3C(C)C)ccc1O,7.89
9,Nc1ccc(C#Cc2cncnc2Nc2ccc(OCc3cccc(F)c3)c(Cl)c2)cc1,3.02
10,ON=C1CCc2cc(-c3nc(C4CCNCC4)[nH]c3-c3ccncc3)ccc21,-2.2
11,COc1cccc(-n2ncc3c(N/N=C/c4ccc(C)cc4)ncnc32)c1,3.46
12,CCS(=O)(=O)c1ccc(OC)c(Nc2ncc(-c3cccc(OC)c3)o2)c1,8.5
13,CC(C)c1ccc2c(c1)NC(=O)/C2=N/Nc1ccc(S(N)(=O)=O)cc1,1.64
14,Cc1cc(Cl)cc2c1NC(=O)C2=NNc1ccc(S(N)(=O)=O)cc1,2.87
15,CC(C)c1ccc(Nc2nccc(-c3cnn4ncccc34)n2)cc1,4.55
16,N#Cc1cccc(Nc2nccc(-c3cnn4ncccc34)n2)c1,19.2
17,Oc1cccc(-c2nc(-c3ccccc3)[nH]c2-c2ccncc2)c1,6.42

row,Structure (SMILES),inhibition [%]
1,CN1CCN(C(=O)c2ccc(NC(=O)Nc3ccc(N(C)c4ccnc(Nc5ccc(CS(C)(=O)=O)cc5)n4)cc3)cc2)CC1,4.49
2,COC(=O)Nc1nc2cc(Oc3ccc(NC(=O)Nc4cccc(Br)c4)cc3)ccc2[nH]1,12.4
3,COc1cccc(-n2ncc3c(N/N=C/c4ccc(S(C)(=O)=O)cc4)ncnc32)c1,-1.2
4,NS(=O)(=O)c1ccc(NC=C2C(=O)Nc3ccc4ncsc4c32)cc1,12.8
5,CS(=O)(=O)CCNCc1nc(-c2ccc3ncnc(Nc4ccc(OCc5cccc(C(F)(F)F)c5)cc4)c3c2)cs1,3.51
6,C[C@@H](Oc1cc(-n2cnc3ccc(OC[C@@H](O)CO)cc32)sc1C(N)=O)c1ccccc1Cl,1.69
7,NS(=O)(=O)c1ccc(-c2cc3ccncc3cc2OCc2ccccc2)cc1,3.77
8,NS(=O)(=O)c1ccc(Nc2cc(-c3cccc(O)c3)n[nH]2)cc1,6.36
9,Cc1ccc(Nc2ccnc(Nc3cccc(C(N)=O)c3)n2)cc1O,33.9
10,COc1cccc(-n2nc(C)c3c(N/N=C(\C)c4ccncc4)ncnc32)c1,2.37
11,CCn1c(-c2nonc2N)nc2ccc(F)cc21,4.99
12,COc1cc2ncn(-c3cc(OCc4ccccc4S(C)(=O)=O)c(C#N)s3)c2cc1OC,13.6
13,COc1cc2ncnc(Nc3ccc(C)c(O)c3)c2cc1OC,16.7
14,NS(=O)(=O)c1cccc(-c2cc3ccncc3cc2OCc2ccccc2)c1,3.87
15,COC(=O)c1cncc(/C=C/c2c(C)cc(O)cc2C)c1,16.2
16,COc1cc(Nc2nccc(-c3cnn4ncccc34)n2)cc(OC)c1,11.1
